Compound activity from PubChem BioAssay.
This is a sample that favours compounds with a hit; in the whole collection about 17% have one here.
ClpP mod: qHTS Assay for Activators of ClpP; 340,000 compounds, 1.9% hits; Potency, µM (top dose mostly 57.5 µM), inactives show at the top dose activity change, negative = active; purified B. subtilis ClpP, FRET peptide cleavage, 20 min; active = well fitted falling curve with a large enough effect; inconclusive = small, poorly fitted or top-dose-only effect; inactive = no such curve, though single readings can be large or run the other way; note: the source files actives as falling curves though it sought activators and does not explain the sign; nearly all actives have a fitted effect of over 65% in size
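FRET quenching reversal measured ClpP activation: 10 microg/mL B. subtilis ClpP at pH 8 with the FRET-FV decapeptide, read at 430 nm after 320 nm excitation. The 20-min minus 0-min signal was scaled between DMSO/no-enzyme wells and ADEP (5.8 microM final).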
TDP1 cell noCPT: qHTS for Inhibitors of human tyrosyl-DNA phosphodiesterase 1 (TDP1): qHTS in cells in absence of CPT. Potency, µM (top dose mostly 46.2 µM), inactives show at the highest dose activity change, negative = growth inhibition, usual class: inhibitors. AID 686978, 2013. 420,000 compounds, 15% hits. DT40 Tdp1-/- hTDP1 cells, no CPT, ATP luminescence, 48 h; note: % is set by controls: 0 for no effect and ±100 for the full control effect; nearly all actives have a fitted effect of over 55% in size
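Chicken DT40 Tdp1-/- cells stably complemented with human TDP1 were seeded at 400 cells/well with DMSO in place of 20 nM camptothecin. After compound pinning, cells grew at least 48 hr at 37 °C; viability read by CellTiter-Glo luminescence.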
TDP1 cell CPT: qHTS for Inhibitors of human tyrosyl-DNA phosphodiesterase 1 (TDP1): qHTS in cells in presence of CPT. chicken DT40 Tdp1-/-;hTDP1 cells + 20 nM CPT, ATP luminescence, 48 h. Potency, µM (series often up to 46.2 µM), inactives show at the top dose activity change, negative = growth inhibition, most hits filed as inhibitors. 420,000 compounds, 12% hits. AID 686979, 2013; note: % is set by controls: 0 for no effect and ±100 for the full control effect; nearly all actives have a fitted effect of over 55% in size
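Cell growth measured by CellTiter-Glo luminescence after a minimum 48 h, 37 C compound exposure with 20 nM CPT in Tdp1-knockout DT40 cells stably expressing hTDP1, seeded 400/well; qHTS titration format.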
TDP1 inh: qHTS Assay for Inhibitors of Tyrosyl-DNA Phosphodiesterase (TDP1) | Tyrosyl-DNA phosphodiesterase 1 (Homo sapiens), Q9NUW8 | recombinant TDP1, AlphaScreen DNA substrate cleavage | Potency, µM (titrated, usually from 130 µM), for the others: top-dose activity change, negative = inhibition, most hits filed as inhibitors | 350,000 compounds, 0.28% hits | AID 485290, 2010; note: % is set by controls: 0 for no effect and ±100 for the full control effect; nearly all actives have a fitted effect of over 40% in size
Target sequence (Q9NUW8 whole entry, looked up): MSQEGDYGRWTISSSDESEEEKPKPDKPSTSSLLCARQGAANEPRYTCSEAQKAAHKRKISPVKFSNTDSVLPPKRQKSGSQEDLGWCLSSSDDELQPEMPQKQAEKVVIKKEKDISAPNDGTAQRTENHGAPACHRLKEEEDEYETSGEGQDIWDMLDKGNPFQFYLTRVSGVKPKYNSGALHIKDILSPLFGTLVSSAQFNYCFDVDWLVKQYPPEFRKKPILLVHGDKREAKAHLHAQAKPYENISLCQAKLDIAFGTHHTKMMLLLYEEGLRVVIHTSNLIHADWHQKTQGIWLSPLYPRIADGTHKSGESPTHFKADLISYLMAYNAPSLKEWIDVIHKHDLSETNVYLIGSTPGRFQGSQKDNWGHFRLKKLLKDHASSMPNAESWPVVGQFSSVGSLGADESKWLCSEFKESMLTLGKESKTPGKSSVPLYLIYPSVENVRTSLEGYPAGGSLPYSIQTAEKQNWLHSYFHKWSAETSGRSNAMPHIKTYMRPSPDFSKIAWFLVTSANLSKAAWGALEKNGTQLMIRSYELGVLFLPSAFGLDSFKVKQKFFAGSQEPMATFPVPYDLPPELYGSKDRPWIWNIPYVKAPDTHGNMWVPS
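E. coli-derived human Tdp1, 1 nM final. Cpd preinc 15 min RT; substrate 15 nM final, 5 min RT; AS bead mix 10 ug/ml final, 10 min RT. Signal loss = tyrosine-FITC cleavage. No-enzyme wells = max signal.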
Numbers without * were called inactive; ? = inconclusive; · = not tested or not shown; [ ] = another dose, or the depositor's remark. Unless noted, calls come from the whole dose curve; as a rule, active = well fitted curve in the direction sought with a large enough effect; inconclusive = small, poorly fitted or top-dose-only effect, or another doubt; inactive = no such curve, though single readings can be large; an effect the other way counts as inactive or inconclusive. Potency is the fitted concentration of half-maximal effect.

SMILES	ClpP mod	TDP1 cell noCPT	TDP1 cell CPT	TDP1 inh
CCN(CC)S(=O)(=O)c1cc(NC(=O)COc2ccc(C#N)cc2OC)ccc1C	-0.3%	23.1µM*	20.6µM*	8.5%
Cc1cccc(C)c1NC(=O)C(c1ccc([N+](=O)[O-])cc1)N(C)C(=O)c1ccccn1 (configuration not stated)	-9.0%	3.26µM*	6.51µM*	5.5%
COC(=O)CN1C(=S)N(c2ccc(Cl)cc2)C(=O)C1CC(=O)Nc1ccccc1 (configuration not stated)	12.6µM*	-16.5%	-15.5%	-2.2%
COc1ccc(C)cc1NC(=O)c1ccccc1NS(=O)(=O)c1ccc(Cl)s1	2.1%	6.51µM*	8.2µM*	2.4%
Cc1ccc([C@H]2C(C(=O)O)=CC[C@@H](c3ccc4c(c3)OCO4)N2S(=O)(=O)c2ccc(C)cc2)cc1	1.6%	-27.7%	-22.6%	1.0%
COC(=O)[C@@]12OC[C@]34[C@H]([C@@H](O)[C@@H]1O)[C@@]1(C)C(=O)C(O[C@@H]5OC(CO)[C@@H](O)[C@@H](O)[C@@H]5O)=C[C@@H](C)[C@@H]1C[C@H]3OC(=O)[C@H](OC(=O)/C=C(\C)C(C)(C)OC(C)=O)[C@@H]24 (some centres not stated)	?	3.26µM*	5.17µM*	·
CC(C)(C)OC(=O)N1CCN(C(=O)OCC2c3ccccc3-c3ccccc32)CC1C(=O)O (configuration not stated)	-7.6%	?	23.1µM*	·
CCOc1ccc(OCCn2c(=S)[nH]c3ccccc32)cc1	-5.2%	-26.3%	-7.1%	·
COc1ccc(CC(=O)n2nc(-c3ccc(Cl)cc3)nc2NCc2ccco2)cc1	-9.8%	18.4µM*	?	4.0%
CN(C)C1CCN(Cc2cc(COCc3ccccc3)c3cccnc3c2O)C1 (configuration not stated)	·	·	·	2.2%
COCc1c(C(=O)NC2CCOC(C)(C)C2)cnn1-c1nccc(-c2cccs2)n1 (configuration not stated)	·	-15.2%	9.8%[9.04 µM]	·
CCNc1nc(OC)nc(SCC(=O)Nc2ccccc2)n1	1.4%	?	?	-0.6%
Nc1ccc(C(=O)NCCCSc2ccccc2)cc1[N+](=O)[O-]	·	?	?	-3.2%
Cc1occc1-c1nnc(SCC(=O)NC2CCCCC2C)o1 (configuration not stated)	-2.5%	-24.4%	-13.9%	0.2%
COc1ccc(-n2nnnc2S(=O)(=O)Cc2ccc(C(=O)O)cc2)cc1	0.2%	16.4µM*	14.6µM*	4.1%
COc1cc(C)c(CN2CCc3nnc(C(C)NC(=O)c4cc(F)ccc4F)n3CC2)cc1C (configuration not stated)	·	-1.8%	0.3%	·
CCOc1ccc2nc(NC(=O)C34CC5CC(CC(NC(C)=O)(C5)C3)C4)sc2c1	-1.3%	?	?	6.1%
COC(=O)C1=CN(c2ccc(C)cc2)C(N)=C(C#N)C1c1ccccc1F (configuration not stated)	-0.2%	?	?	·
[O-]C(=C(C(=S)Nc1cccc2ccccc12)[n+]1cccc(CO)c1)c1ccc(Cl)s1	-14.2%	-28.5%	?	·
COc1cccc(CN(C)C(=O)c2ccc(NC(=O)CC3SC(N4CCCCC4)=NC3=O)cc2)c1OC (configuration not stated)	0.7%	-3.9%	-8.9%	·
CC(C)CN(CC(C)C)c1ccc(/C=C/c2nc3ccccc3s2)cc1	-3.2%	3.55µM*	5.01µM*	·
Cc1c(C)n(Cc2ccccc2)c2ccc(C(=O)NCC(C)c3ccccc3)cc12 (configuration not stated)	20µM*	?	?	7.9%
COC(=O)[C@@]12C[C@@H](CC(=O)NCCCN3CCCC3=O)C(=O)N(Cc3cccc4ccccc34)C1=CCC(C)(C)C2	1.3%	?	?	·
Cc1ccc(-c2noc(C(C)NS(=O)(=O)c3ccc(C)cc3)n2)cc1 (configuration not stated)	-1.3%	20.6µM*	?	5.7%
NC(=O)c1sc2nnc(-c3ccccc3)c(-c3ccccc3)c2c1N	?	14.6µM*	?	·
SMILES	ClpP mod	TDP1 cell noCPT	TDP1 cell CPT	TDP1 inh
Cc1nnc(N2C(=O)c3oc4ccccc4c(=O)c3C2c2ccc(Cl)cc2)s1 (configuration not stated)	2.1%	-24.5%	-21.5%	5.7%
CCCN(CCC)C[C@@H]1CCCCN1CCNC(=O)N1c2ccccc2C(=O)Nc2cccnc21	·	-4.9%	-7.9%	-11.9%
CC1=C(C(=O)Nc2ccc(C)cc2C)C(c2ccccc2[N+](=O)[O-])n2ncc(C(=O)Nc3ccccc3)c2N1 (configuration not stated)	?	25.9µM*	?	-1.1%
CCOC(=O)COc1ccc(C)cc1C(=O)c1ccn2nc(-c3ccc(F)cc3)cc2n1	-4.2%	20.6µM*	16.4µM*	-1.9%
O=c1[nH]nc(CNc2cccc(C(F)(F)F)c2)c2ccccc12	0.6%	14.6µM*	25.9µM*	1.2%
CN(C(=O)Nc1ccc(F)cc1)[C@H]1C[C@H]2c3[nH]c4ccccc4c3CCN2C(=O)[C@H]1CO	-6.8%	-24.9%	-29.9%	·
COc1cccc(CN(C)C(=O)c2ccccc2Sc2ccccc2C#N)c1	-1.7%	?	?	3.4%
Brc1ccc(-c2cn3nc4c(nc3n2)CCCC4)cc1	-14.2%	?	-11.2%	9.8%
COc1ccc(CCN(C)C2CC(=O)N(c3ccccc3)C2=O)cc1OC (configuration not stated)	0.0%	?	9.2µM*	7.1%
CCN(CC)S(=O)(=O)c1cccc(NC(=O)COc2ccc(C#N)cc2OC)c1	-1.4%	23.1µM*	?	0.6%
CCOC(=O)C1CCCN(C(=O)c2cccc(N3C(=O)c4ccccc4C3=O)c2)C1 (configuration not stated)	0.7%	-24.4%	-0.5%	1.8%
Cc1cccc(C(=O)Oc2ccc(/C=N/NC(=O)c3cc(O)cc(O)c3)cc2)c1	1.0%	-19.6%	-19.8%	·
Fc1ccc(Cc2cn3cc(-c4ccc(F)cc4)nc3s2)cc1	0.6%	-39.5%	?	2.1%
COCCNC(=O)[C@H](C)/C=C/C(NC(=O)OCc1ccccc1)c1ccc(C(=O)OC)cc1 (some centres not stated)	·	·	·	6.9%
Cc1ccnc(NC(=S)NC(=O)/C=C/c2ccc(Cl)cc2)c1	0.7%	-14.6%	-3.7%	-3.0%
Cc1cc(C)cc(-n2c(O)c(C=NC3CCS(=O)(=O)C3)c3ccccc3c2=O)c1 (configuration not stated)	-4.6%	?	16.4µM*	3.1%
CCOC(=O)N1CCN(S(=O)(=O)N2CCCC(C(=O)NCc3ccc(C)cc3)C2)CC1 (configuration not stated)	0.2%	?	?	·
CCn1c(-c2cccc(OC)c2)nc2cc(NC(C)=O)cc(C(=O)N3CCC[C@H]3C(=O)OC)c21	·	4.9%	-1.9%	·
Cc1cc(C(=O)N/N=C/c2c(C)[nH]n(-c3ccccc3)c2=O)n[nH]1	-4.5%	?	20.6µM*	2.1%
NCCCCCCCCCCNS(=O)(=O)c1cccc2c(Cl)cccc12	-3.8%	12.6µM*	?	17.0%[56.1 µM]
CCOc1cc(-c2sc(Nc3ccccc3)n[n+]2C)ccc1OC	-0.7%	-23.5%	?	·
Cc1cc(C)cc(-n2ncc3c2CCCC3NC(=O)c2csnn2)c1 (configuration not stated)	-0.8%	-0.8%	-14.7%	2.4%
Cc1cccc(NC(=O)c2ccc3c(O)c(S(=O)(=O)c4ccccc4)c(=O)[nH]c3c2)c1C	?	6.1%	4.8%	2.6%
